Test results from ChEMBL document CHEMBL4513216, “Probing the Open Global Health Chemical Diversity Library for Multistage-Active Starting Points for Next-Generation Antimalarials” (ACS Infect Dis, 2020).
The campaign covered roughly 68,000 compounds. About 2,700 (4%) showed an effect of 50% or more. Shown is part of a subset that was picked to be rich in strong results.

Test system: Plasmodium berghei
Assay: Screen against P. berghei liver stage (PbLuc), transformed with Luciferase, at 2uM
Assay type: functional, HepG2
Conditions: tested at 2 uM

SMILES | INHIBITION [%]
CC(=O)c1ccc(-c2cnn(CC(=O)Nc3ccnn3C)c2)nc1 | 59.56
CCOCC(=O)N1Cc2nccn2CC(CN(C)C)C1 (centres undefined) | -8.84
CS(=O)(=O)NCCN1CCCC1c1ccc(Cl)cc1 (centres undefined) | 8.42
O=S(=O)(Cc1ccccc1Cl)NCCCN1CCCC1 | 49.88
Cc1cc(C)cc(C(C)NCc2nnc(C)s2)c1 (centres undefined) | 38.67
COc1cc(C)c(C(C)NC(=O)Nc2nnc(C)s2)cc1OC (centres undefined) | 39.48
CSc1ccc(NC(=O)Cc2cccc(O)c2)nc1 | 55.36
O=C(Nc1ccccc1)N1C[C@@H]2C[C@H](C(=O)N3CCOCC3)[C@H](C1)O2 | 24.15
CC(C)c1n[nH]c(C2CN(C(=O)c3cc4c(s3)CCC4)CCO2)n1 (centres undefined) | 10.53
Cc1nnc(NC(=O)NCc2ccc(OC3CCCC3)nc2)s1 | 12.74
COC(=O)CC(c1ccc(OC)c(OC)c1OC)c1c(O)n[nH]c1C (centres undefined) | -8.07
CC(C)N(C)Cc1cnc2n1CCN(C(=O)Cc1cccs1)C2C (centres undefined) | 70.31
O=S(=O)(Cc1ccccc1)c1nnc(N2CCCC2)s1 | 44.37
CCS(=O)(=O)NCc1nc(C)cc(N2CCCC2)n1 | 53.61
Cc1nn(C)c2cnn(Cc3ccc(C(=O)N4CCN(C)CC4)o3)c12 | 1.33
COCCN1CCN(c2ccc(CN(C)C)cn2)CC1 | -0.85
O=C(c1ccncc1F)N1CCc2ncnc(C3CC3)c2CC1 | 21.67
CC(C)CS(=O)(=O)N1C[C@@H]2C[C@H](C(=O)N3CCOCC3)[C@H](C1)O2 | 15.36
COCCNc1nc(C2CCCC2)nc2c1CCNCC2 | 34.98
c1cncc(-c2nccc(CN3CCCC3)n2)c1 | 52.89
Cn1cc(C2CCCN2C(=O)CCCOCc2ccccc2)cn1 (centres undefined) | -3.9
CN1CCc2nc(N(C)C)nc(N3CCC(O)CC3)c2C1 | 21.24
Cc1cc(N2CCCC2c2nc(C)cc(CCC(=O)O)n2)ncn1 (centres undefined) | 27.81
Cn1c(CN2CCCC2c2noc(C3CC3)n2)cc(=O)n(C)c1=O (centres undefined) | 12.91
CCCc1cc(=O)[nH]c(-c2ccccc2CN(C)CCC(C)C)n1 | -4.05
CCc1nc(CN2CCCC(NCc3nc(C)c(C)o3)C2)no1 (centres undefined) | 36.73
Cn1cccc1C(=O)N1CCN(CC2CC2)c2ncccc2C1 | 8.13
COc1ccc2c(c1)C1(CCN(Cc3nccs3)CC1)N(C)CC2 | 13.75
CC(C)N(C)S(=O)(=O)c1ccc2c(c1)CCN(C(=O)c1cscn1)C2 | -68.29
